The structures appear in SMILES notation. For some of these results: Results with a measured potency or affinity are listed apart.

Set-up in all cases: scale not given: direction of the effect not stated beside the values
Assay [1] deals with Protein translocase subunit SecA (Escherichia coli (strain K12)) (UniProt P10408). In words: Assay to Identify E. coli SecA ATPase Inhibitors. Type of assay: functional. As to conditions: 30 µM.
For assay [2], the target named is T1, Ubiquitin-activating enzyme e1, putative (Leishmania donovani (strain BPK282A1)) (UniProt E9BSI1).
T1 sequence (whole entry): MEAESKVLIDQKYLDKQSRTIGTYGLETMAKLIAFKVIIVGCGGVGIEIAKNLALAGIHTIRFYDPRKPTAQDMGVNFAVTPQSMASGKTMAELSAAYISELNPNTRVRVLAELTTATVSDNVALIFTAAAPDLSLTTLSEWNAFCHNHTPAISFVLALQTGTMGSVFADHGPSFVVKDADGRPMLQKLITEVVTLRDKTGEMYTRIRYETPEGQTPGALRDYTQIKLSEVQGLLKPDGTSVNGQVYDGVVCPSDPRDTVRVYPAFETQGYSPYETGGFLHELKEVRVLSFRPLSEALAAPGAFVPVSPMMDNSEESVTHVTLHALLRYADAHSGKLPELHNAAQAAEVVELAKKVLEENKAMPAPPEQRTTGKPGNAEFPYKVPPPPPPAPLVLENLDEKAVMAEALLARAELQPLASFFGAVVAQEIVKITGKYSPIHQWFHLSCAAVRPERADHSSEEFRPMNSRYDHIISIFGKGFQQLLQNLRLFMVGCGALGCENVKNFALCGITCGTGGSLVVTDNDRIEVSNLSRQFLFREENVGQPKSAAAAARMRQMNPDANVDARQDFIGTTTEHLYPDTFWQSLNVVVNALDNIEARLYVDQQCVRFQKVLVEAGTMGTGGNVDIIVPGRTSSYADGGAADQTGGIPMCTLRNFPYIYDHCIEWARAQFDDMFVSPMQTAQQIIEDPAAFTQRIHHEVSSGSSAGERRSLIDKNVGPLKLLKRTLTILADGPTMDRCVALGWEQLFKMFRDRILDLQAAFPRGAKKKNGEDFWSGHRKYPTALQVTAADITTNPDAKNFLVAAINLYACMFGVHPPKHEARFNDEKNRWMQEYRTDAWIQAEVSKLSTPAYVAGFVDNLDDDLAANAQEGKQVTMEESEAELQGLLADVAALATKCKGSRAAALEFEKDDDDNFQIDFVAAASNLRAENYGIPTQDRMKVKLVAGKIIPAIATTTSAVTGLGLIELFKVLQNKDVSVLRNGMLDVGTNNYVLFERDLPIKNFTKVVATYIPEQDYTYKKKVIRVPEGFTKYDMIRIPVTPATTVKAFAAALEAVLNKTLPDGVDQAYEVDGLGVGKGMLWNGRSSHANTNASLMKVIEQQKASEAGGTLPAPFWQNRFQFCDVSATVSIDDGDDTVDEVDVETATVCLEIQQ
In words: Leishmania donovani Ubiquitin Activating Enzyme (LdE1). The class given is functional. Conditions: 30 µM.

The target in assay [3] is AMP-activated protein kinase, AMPK (Homo sapiens) (UniProt P54646+O43741+P54619+Q9UGJ0+Q9Y478+Q13131+Q9UGI9). Briefly: AMP-dependent Kinase enzyme assay. An in vitro enzyme assay that detects ADP turnover that is directly proportional to AMPK activity. This uses naive AMPK that is activated during the assay with MK-8722. The class given is functional. Conditions: 30 µM.

Assay [4] concerns the target Sialic acid-binding Ig-like lectin 9 (Homo sapiens) (UniProt Q9Y336). Briefly: Hs-Siglec9 ALPHAscreen SOP 20170721. Conditions: 10 µM. A general note: Alpha assays give light when donor and acceptor beads are brought close together.
Assay [5] concerns Trypanosoma cruzi. In words: Trypanosoma cruzi phosphomannomutase and mannose-1-phosphate guanylyltransferase assay. Type of assay: functional. As to conditions: 10 µM.
Assay [6] concerns the target T2, Arginase-2, mitochondrial (Homo sapiens) (UniProt P78540).
T2 sequence (whole entry): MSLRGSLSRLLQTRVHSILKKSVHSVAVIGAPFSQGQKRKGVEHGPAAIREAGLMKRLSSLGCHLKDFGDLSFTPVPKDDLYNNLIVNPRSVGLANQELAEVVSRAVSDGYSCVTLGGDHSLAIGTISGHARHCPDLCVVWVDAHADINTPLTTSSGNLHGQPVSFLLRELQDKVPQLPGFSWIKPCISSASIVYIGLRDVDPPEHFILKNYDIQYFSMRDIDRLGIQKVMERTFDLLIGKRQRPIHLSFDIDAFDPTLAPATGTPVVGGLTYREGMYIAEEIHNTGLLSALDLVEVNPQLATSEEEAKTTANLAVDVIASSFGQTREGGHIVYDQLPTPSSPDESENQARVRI
In words: in vitro enzyme assay to detect the production of urea directly proportional to the activity of Arginase II. Also: in the data most compounds retested in dose-response had high values. Type of assay: functional. As to conditions: 33.3 µM.

The target in assay [7] is T3, Proteasome subunit beta (Trypanosoma cruzi) (UniProt O96673).
T3 sequence (whole entry): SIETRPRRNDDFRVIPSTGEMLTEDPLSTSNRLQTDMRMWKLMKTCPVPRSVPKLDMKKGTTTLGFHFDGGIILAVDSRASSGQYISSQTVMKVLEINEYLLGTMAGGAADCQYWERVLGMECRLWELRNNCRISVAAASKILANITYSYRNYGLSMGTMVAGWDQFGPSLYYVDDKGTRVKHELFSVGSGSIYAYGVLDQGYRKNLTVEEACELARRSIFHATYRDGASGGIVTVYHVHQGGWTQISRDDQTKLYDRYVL
Briefly: Trypanosoma cruzi proteasome chymotrypsin-like activity (TcProtChymo) assay. Also: in the data most compounds retested in dose-response had high values. Type of assay: functional. As to conditions: 9.37 µM.

The species entered for assay [8] is Homo sapiens. Briefly: To identify inhibition of the IFN signalling (Jak-Stat) pathway via expression of an eGFP reporter gene under the control of an IFN-stimulated response element (ISRE) containing MxA promoter. As to conditions: 30 µM. The class given is functional. (In general: A reporter such as luciferase makes a cellular process visible.)
Assay [9] deals with T4, Tyrosyl-tRNA synthetase, putative (Trypanosoma cruzi (strain CL Brener)) (UniProt Q4DSP6).
T4 sequence (whole entry): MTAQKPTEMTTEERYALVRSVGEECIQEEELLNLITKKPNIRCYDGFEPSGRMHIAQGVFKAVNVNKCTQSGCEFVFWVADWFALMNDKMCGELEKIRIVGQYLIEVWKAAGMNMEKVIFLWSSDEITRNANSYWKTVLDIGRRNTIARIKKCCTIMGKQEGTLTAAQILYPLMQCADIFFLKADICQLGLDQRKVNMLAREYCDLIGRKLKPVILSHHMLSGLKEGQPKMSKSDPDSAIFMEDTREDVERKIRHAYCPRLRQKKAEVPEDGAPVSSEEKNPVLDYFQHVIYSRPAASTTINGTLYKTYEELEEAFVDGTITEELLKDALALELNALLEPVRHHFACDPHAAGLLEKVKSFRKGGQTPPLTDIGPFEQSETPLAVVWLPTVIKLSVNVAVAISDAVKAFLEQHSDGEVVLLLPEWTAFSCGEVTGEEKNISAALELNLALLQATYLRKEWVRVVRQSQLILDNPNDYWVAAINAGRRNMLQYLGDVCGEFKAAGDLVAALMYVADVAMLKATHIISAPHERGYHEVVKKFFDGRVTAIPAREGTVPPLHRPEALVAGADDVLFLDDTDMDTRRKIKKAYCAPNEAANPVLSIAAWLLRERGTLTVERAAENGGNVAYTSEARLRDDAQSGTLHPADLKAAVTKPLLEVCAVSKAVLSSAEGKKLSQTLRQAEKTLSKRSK
In words: Trypanosoma cruzi tyrosyl tRNA synthetase (TcYRS) _High Tyrosine SOP. Also: in the data most compounds retested in dose-response had high values. The class given is functional. As to conditions: 30 µM.

The target of assay [10] is T4, Tyrosyl-tRNA synthetase, putative (Trypanosoma cruzi (strain CL Brener)). In words: Trypanosoma cruzi tyrosyl tRNA synthetase (TcYRS) SOP. Type of assay: functional. Conditions: 30 µM.
The target in assay [11] is Chromo domain-containing protein 1 (Saccharomyces cerevisiae (strain ATCC 204508 / S288c) (Baker's yeast)) (UniProt P32657). Briefly: ScCHD-1 Enzyme Inhibition Assay. Also: in the data most compounds retested in dose-response had high values. As to conditions: 30 µM. Type of assay: functional.
Chain of Chromo domain-containing protein 1 (Saccharomyces cerevisiae (strain ATCC 204508 / S288c) (Baker's yeast)) (P32657 whole entry, the tested form may be a part): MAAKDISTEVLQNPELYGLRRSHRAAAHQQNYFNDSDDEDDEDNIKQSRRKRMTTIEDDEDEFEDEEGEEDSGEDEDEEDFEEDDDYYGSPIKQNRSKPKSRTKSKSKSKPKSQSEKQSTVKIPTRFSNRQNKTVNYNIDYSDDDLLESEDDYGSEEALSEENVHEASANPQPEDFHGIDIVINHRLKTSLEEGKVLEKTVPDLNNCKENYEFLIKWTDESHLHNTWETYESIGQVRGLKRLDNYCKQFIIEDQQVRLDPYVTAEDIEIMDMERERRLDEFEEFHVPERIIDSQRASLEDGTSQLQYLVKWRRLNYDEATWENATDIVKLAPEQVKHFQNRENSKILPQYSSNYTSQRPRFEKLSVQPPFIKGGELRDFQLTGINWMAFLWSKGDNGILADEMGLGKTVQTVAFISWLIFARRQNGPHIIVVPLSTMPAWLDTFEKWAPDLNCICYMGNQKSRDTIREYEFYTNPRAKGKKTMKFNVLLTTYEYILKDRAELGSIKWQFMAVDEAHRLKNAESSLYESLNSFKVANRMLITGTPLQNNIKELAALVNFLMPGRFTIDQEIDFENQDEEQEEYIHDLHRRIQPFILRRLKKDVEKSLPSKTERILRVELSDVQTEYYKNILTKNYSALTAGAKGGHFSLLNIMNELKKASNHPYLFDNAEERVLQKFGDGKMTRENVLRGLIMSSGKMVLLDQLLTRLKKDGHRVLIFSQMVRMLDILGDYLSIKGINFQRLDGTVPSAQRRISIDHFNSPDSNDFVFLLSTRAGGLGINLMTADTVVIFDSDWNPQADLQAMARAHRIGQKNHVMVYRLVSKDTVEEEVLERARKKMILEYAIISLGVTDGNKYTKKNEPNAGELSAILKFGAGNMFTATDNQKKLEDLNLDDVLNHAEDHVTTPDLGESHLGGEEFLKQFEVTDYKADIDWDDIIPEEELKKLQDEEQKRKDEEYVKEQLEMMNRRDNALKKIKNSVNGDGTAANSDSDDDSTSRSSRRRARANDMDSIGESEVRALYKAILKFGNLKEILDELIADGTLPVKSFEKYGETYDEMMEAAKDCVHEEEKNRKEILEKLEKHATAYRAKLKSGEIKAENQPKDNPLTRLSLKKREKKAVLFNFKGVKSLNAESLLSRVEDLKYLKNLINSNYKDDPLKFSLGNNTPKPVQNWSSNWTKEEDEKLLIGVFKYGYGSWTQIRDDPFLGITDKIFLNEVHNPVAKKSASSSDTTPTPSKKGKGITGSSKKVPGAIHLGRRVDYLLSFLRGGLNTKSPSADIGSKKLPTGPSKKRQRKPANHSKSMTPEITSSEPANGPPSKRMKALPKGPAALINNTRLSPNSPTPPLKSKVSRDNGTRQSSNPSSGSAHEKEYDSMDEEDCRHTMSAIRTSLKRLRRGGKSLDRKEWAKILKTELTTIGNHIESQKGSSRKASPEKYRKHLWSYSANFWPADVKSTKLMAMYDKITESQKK

Chain of Sialic acid-binding Ig-like lectin 9 (Homo sapiens) (Q9Y336 whole entry): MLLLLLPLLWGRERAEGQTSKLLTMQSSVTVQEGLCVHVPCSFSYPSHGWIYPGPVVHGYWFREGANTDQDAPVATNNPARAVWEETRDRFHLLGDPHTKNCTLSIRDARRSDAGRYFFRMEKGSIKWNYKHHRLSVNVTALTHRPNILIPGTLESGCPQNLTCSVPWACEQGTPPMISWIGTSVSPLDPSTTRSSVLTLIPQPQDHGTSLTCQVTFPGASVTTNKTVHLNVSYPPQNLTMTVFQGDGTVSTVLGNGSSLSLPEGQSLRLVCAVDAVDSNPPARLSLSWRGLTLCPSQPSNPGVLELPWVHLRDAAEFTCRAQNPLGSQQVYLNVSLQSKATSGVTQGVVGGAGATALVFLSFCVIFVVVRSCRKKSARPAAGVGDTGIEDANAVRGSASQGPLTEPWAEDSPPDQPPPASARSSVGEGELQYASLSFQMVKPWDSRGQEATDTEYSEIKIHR
Chain of Protein translocase subunit SecA (Escherichia coli (strain K12)) (P10408 whole entry): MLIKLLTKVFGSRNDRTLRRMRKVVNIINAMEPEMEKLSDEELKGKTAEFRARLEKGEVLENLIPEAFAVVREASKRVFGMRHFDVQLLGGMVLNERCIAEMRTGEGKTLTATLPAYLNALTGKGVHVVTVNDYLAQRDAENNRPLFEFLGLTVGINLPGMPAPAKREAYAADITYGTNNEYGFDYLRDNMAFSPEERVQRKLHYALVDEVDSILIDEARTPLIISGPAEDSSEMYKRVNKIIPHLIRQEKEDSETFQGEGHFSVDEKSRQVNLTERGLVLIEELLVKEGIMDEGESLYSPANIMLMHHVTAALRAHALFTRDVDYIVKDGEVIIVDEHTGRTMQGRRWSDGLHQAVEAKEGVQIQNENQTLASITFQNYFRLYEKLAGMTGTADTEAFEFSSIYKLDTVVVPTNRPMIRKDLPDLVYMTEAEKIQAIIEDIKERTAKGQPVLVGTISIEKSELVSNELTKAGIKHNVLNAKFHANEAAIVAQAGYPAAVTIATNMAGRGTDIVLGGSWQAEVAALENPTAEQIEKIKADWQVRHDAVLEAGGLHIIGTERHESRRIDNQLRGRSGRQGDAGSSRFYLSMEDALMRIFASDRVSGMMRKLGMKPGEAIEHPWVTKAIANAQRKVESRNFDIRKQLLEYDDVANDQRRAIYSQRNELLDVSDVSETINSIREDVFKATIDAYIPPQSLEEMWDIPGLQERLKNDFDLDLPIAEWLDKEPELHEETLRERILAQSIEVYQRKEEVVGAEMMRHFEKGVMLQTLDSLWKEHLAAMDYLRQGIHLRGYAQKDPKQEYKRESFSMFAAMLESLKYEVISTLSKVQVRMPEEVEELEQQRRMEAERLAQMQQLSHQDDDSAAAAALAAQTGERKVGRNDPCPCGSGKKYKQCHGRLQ

`COCC(=O)N1CCC(c2nccn2CC2CC2)CC1`: the Percent Effect in assay [1] was 0.53%; in [2], 10.8%; in assay [3], -6.45%; in assay [4], 8.36%; in assay [5], 5.41%; in [6], 8.57%. Besides, the Percent Effect in assay [7] was 19.8%; in assay [8], -2.14%; in [9], 6.88%; in assay [10] it was 19.5%; in [11], -2.23%.

As for `c1ccc(Cn2cncn2)c(CNCC2CNc3ccnn3C2)c1` (stereo unspecified), the Percent Effect was 0.235% in assay [1]; 20.8% in assay [2]; -8.08% in [3]; 4.1% in assay [4]; 10.3% in [5]; 1.78% in [6]. Further, the Percent Effect in assay [7] was 8.45%; in assay [8], 12.4%; in [9], 12.6%; in [10], 21.9%; in assay [11], -7.41%.

Turning to `NC(=O)c1ccc(N2CCCCC2)c(NC(=O)c2cc(Br)ccc2F)c1`, the Percent Effect in assay [1] is -3.67%; in assay [2] it was 7.79%; in [3], 2.61%; in [4], 8.24%; in [5], 0.295%; in assay [6], -16.6%. Moreover, the Percent Effect came out at 14.8% in assay [7]; 1.93% in [8]; 4.3% in assay [9]; 6.17% in assay [10]; 24.8% in [11].

Regarding `CC(=O)NC(C)c1ccc(OCC2CC2)c(F)c1` (stereo unspecified), the Percent Effect in assay [1] is -2.63%; in assay [2], 5.26%; in assay [3], -0.202%; in assay [4], 5%; in assay [5] it was 3.21%; in [6] it was -9.47%. The Percent Effect was 4.7% in assay [7]; 7.74% in assay [8]; 4.25% in assay [9]; 7.79% in assay [10]; -7.19% in assay [11].

`CN1CC[C@H](c2ccccc2)[C@@H]2[C@H]1CCCCN2C(=O)c1cnccn1`: the Percent Effect in assay [1] was -2.95%; in assay [2] it was -4.05%; in assay [3] it was 7.03%; in assay [4], 1.21%; in [5], 3.75%; in [6], -5.34%. Moreover, the Percent Effect in [7] was 10.8%; in assay [8], 3.3%; in assay [9], 4.3%; in assay [10], 3.9%; in assay [11] it was -14%.

With `Cc1nc(C)n(C2CCCN(C(=O)c3ccc(F)cc3F)C2)n1` (stereo unspecified), the Percent Effect in assay [1] is -3.45%; in assay [2] it was 0%; in [3] it was 0.572%; in assay [4], -0.68%; in assay [5], 2.73%; in assay [6], 24.6%. Moreover, the Percent Effect was 11.2% in assay [7]; -8.13% in assay [8]; 9.9% in [9]; 18.3% in assay [10]; -7.11% in assay [11].

`COC(=O)c1sccc1NC(=O)C1CCCN1C(=O)c1ccco1` (stereo unspecified): the Percent Effect is -0.782% in assay [1]; -15.3% in assay [2]; 13.2% in assay [3]; -14.9% in [4]; -8.84% in assay [5]; -3.53% in [6]. For the same compound, the Percent Effect was 20.4% in [7]; 1.28% in assay [8]; -3.16% in assay [9]; 2.56% in assay [10]; -2.51% in [11].

Consider `C[S+]([O-])c1nncn1CC(=O)c1ccc(Cl)c(Cl)c1` (stereo unspecified), for which the Percent Effect is -5.28% in [1]; 8.11% in assay [2]; -4.71% in assay [3]; 15.3% in assay [4]; 5.57% in assay [5]; 2.73% in [6]. Also, the Percent Effect in assay [7] was 4.38%; in assay [8] it was -5.62%; in [9], -4.3%; in [10], 1.24%; in assay [11], -5.11%.

Turning to `CCN(CC)C(=O)c1nnn(Cc2ccccc2)c1OC`, the Percent Effect in [1] was -6.72%; in assay [2], -1.33%; in assay [3], 3.11%; in [4] it was 2.1%; in [5], -4.52%; in assay [6], -4.05%. In addition, the Percent Effect in assay [7] is 8.32%; in assay [8], -11.4%; in assay [9] it was 6.35%; in [10], 5.13%; in assay [11] it was -1.8%.

As to `CSCC(=O)N1CCCN(c2ccccc2C)CC1`, the Percent Effect was -7.55% in assay [1]; 2.7% in assay [2]; -2.83% in assay [3]; -3.96% in assay [4]; -5.18% in [5]; -0.248% in assay [6]. Besides, the Percent Effect in assay [7] was 1.8%; in assay [8], 4.54%; in [9], 1.07%; in assay [10] it was 6.17%; in assay [11] it was -3.91%.

In the case of `Cc1ccc2cnn(CCC(=O)NCc3c(C)nn(C)c3C)c2c1`, the Percent Effect was -6.31% in assay [1]; 2.6% in assay [2]; 0.586% in [3]; 1.87% in assay [4]; 0.492% in [5]; -1.38% in assay [6]. Also, the Percent Effect in assay [7] was 8.98%; in assay [8], 7.06%; in assay [9] it was 3.23%; in assay [10], 6.17%; in assay [11] it was -1.97%.

For the origin of these results see ChEMBL document CHEMBL3988442, “University of Dundee, Small-Polar-MMV Screening Library” (2021).
